Data: ChEMBL document CHEMBL1201862, “PubChem BioAssay data set” (2004)
Among all 400,000 compounds or so, about 2,100 (0.53%) were called active. About 14% were inconclusive and are not listed. How the calls were made is not given here. For the sample, actives were picked, then their nearest neighbours and some compounds at random.

molecular target: Ataxin-2 (Homo sapiens) (UniProt Q99700); experiment: qHTS for Inhibitors of ATXN expression.; format: functional
Sequence (Q99700 whole entry): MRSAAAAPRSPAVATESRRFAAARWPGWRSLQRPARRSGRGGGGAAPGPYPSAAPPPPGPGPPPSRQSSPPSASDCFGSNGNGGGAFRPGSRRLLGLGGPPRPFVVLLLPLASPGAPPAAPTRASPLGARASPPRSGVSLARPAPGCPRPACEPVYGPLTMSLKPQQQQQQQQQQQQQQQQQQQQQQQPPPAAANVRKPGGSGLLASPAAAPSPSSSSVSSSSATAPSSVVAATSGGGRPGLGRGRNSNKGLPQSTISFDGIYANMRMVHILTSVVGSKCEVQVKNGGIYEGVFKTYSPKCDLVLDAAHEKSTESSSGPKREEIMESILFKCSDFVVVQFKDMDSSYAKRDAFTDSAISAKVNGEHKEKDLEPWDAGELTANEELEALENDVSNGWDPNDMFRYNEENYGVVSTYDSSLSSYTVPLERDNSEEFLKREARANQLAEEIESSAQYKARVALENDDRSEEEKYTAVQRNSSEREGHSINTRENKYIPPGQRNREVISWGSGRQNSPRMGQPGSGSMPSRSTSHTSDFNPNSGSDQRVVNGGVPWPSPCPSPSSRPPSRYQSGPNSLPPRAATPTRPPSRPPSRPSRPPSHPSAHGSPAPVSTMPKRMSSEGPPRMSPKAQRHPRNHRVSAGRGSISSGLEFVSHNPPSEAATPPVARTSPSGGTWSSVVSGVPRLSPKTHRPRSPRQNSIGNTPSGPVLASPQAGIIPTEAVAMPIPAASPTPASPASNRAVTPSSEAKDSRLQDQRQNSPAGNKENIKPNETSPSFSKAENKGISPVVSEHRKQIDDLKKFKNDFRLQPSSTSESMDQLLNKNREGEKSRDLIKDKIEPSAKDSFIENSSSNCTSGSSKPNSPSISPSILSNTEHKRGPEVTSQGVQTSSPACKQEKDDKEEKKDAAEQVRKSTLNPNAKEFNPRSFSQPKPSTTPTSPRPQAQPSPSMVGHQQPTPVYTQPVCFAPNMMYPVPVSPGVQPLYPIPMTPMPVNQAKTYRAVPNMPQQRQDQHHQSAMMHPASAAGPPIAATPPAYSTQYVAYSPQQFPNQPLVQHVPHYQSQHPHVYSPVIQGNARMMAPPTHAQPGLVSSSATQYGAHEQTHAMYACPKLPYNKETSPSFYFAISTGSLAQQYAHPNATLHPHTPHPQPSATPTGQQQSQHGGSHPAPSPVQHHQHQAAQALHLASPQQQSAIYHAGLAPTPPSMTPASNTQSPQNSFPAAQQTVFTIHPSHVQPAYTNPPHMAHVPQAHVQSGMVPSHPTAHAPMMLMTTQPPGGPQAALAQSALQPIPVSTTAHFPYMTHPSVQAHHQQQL

SMILES | Potency
COc1cccc(C(=O)NCCn2ccc3ccccc32)c1 | inactive
O=C1C2CC(O)CN2C(=S)N1Cc1ccccc1 (centres undefined) | inactive
O=C(Cn1ncc(Cl)c(Cl)c1=O)Nc1ccc2c(c1)OCO2 | 35.5 µM (active)
C#CCOCCOCCOCCNc1nc(N2CCN(C(=O)CCCCCCCCCCNC(=O)Cn3cc(CCCCCN)nn3)CC2)nc(N2CCN(C(=O)CCCCCCCCCCNC(=O)[C@@H]([C@H](C)O)n3cc(C)nn3)CC2)n1 | 28.2 µM (active)
CN1CCCC(OC(=O)c2cc(Cl)cc(Cl)c2)C1 (centres undefined) | inactive
Cc1cc(NC(=O)Cn2cc([N+](=O)[O-])cn2)n(Cc2ccc(F)cc2)n1 | inactive
CCN(CC)c1c([N+](=O)[O-])c(=O)n(CC)c2ccccc12 | inactive
O=c1cc(CN2CCN(Cc3ccccc3)CC2)c2ccc(O)c(O)c2o1 | inactive
CC(O)C(/N=C/C1=C(O)OC(C)(C)OC1=O)C(=O)O (centres undefined) | inactive
Cc1ccc(NC(=O)C2CCCN2c2nn3c(=O)cc(C)nc3s2)cc1 (centres undefined) | inactive
Cc1sc2ncnc(N/N=C/c3cccc(O)c3)c2c1C | inactive
COc1ccc(CCNC(=O)c2ccc(-c3cccc([N+](=O)[O-])c3)o2)cc1OC | inactive
Cc1nn(C)c(C)c1N1C(=O)c2cccc3c(Br)ccc(c23)C1=O | inactive
COc1cccc2c1C(=O)c1c(O)c3c(c(O)c1C2=O)C[C@@](O)(C(=O)CO)C[C@@H]3O[C@H]1C[C@H](N)[C@@H](O)[C@H](C)O1 | 8.91 µM (active)
O=C(CN1C(=O)c2cccc3cccc1c23)NC1CCCCC1 | inactive
CCN(CC)c1ccc(C(=O)OCC(=O)N(C(C)C)C(C)C)cc1 | inactive
CCn1c2ccccc2c2cc(CN3CCOc4ccc(C(O)c5cccnc5)cc4C3)ccc21 (centres undefined) | 31.6 µM (active)
COc1ccccc1Nc1c2ccccc2nc2ccccc12 | inactive
Cc1nc(N2CCN(c3ccccc3F)CC2)nc(O)c1C | inactive
CCN(CC)c1cc(C)c2cc(NC(=O)c3cc(OC)cc(OC)c3)ccc2n1 | 35.5 µM (active)
COc1ccc(CCN2C(=O)COc3ccccc3C2C(=O)Nc2ccc3c(c2)OCCO3)cc1OC (centres undefined) | 25.1 µM (active)
CCOC(=O)c1c(SCC(=O)Nc2nccs2)nc(C)c(C)c1C | inactive
CCN1C(=O)c2cccc3c(S(=O)(=O)NCc4ccccc4)ccc1c23 | inactive
CCN1CCN(CC(=O)Nc2nc3ccc(C)cc3s2)CC1 | inactive
COc1cccc(C(=O)NC2CCN(CC(=O)NCc3ccccc3F)CC2)c1 | inactive
Cc1ccc(C(=O)Nc2nc3n(n2)C(c2ccc(F)cc2)C=C(c2ccccc2)N3)cc1 (centres undefined) | inactive
COc1cc(/C=N/Nc2ccc([N+](=O)[O-])cc2S(=O)(=O)N2CCOCC2)cc(OC)c1OC | inactive
CCn1ccc2c(OCC(=O)Nc3ccc(C)c(Cl)c3)cccc2c1=O | 39.8 µM (active)
Cc1ccc(C23OCCN2CCn2nc4ccccc4c23)cc1 (centres undefined) | inactive
